Inconclusive results are not listed. Active and inactive are the calls of the source. Rule for the calls: active = hit-call score of the fitted dose curve at least 0.9, where 1 is the maximum; inconclusive = response in the unintended direction; inactive = score below 0.9.
Columns and labels:
[1] = target: sheep Cyclooxygenase-1 (Cox1), PTGS1 (gene 443551) (UniProt P05979); experiment: NVS_ENZ_oCOX1: NovaScreen (NVS) Enzymatic Assay for sheep Cyclooxygenase-1 (Cox1) (AID 2283239);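 note: actives reduce cyclooxygenase activity so potencies are for inhibitors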
sheep Cyclooxygenase-1 (Cox1), PTGS1 (gene 443551), sequence (P05979 whole entry, looked up): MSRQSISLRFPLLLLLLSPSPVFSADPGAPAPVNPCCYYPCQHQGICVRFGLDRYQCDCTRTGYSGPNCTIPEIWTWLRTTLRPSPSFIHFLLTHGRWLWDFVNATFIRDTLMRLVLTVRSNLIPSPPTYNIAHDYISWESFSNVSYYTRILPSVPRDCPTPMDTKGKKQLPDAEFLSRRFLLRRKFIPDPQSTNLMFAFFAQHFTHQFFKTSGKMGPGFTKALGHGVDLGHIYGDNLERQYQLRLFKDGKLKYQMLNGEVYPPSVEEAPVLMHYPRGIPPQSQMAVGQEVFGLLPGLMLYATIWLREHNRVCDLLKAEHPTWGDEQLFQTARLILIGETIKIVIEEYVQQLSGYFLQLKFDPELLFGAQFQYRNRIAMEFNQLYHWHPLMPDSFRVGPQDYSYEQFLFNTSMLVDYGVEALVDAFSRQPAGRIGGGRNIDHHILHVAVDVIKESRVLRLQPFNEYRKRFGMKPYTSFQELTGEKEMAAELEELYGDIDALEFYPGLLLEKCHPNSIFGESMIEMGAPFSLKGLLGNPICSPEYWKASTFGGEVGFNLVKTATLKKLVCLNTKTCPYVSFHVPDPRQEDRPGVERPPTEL
In short: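 Ovine seminal vesicle extract; absorbance (colorimetric) enzyme read-out at 0.66 h post-dose. Primary: single conc 25 uM, duplicate. Follow-up: concentration series on actives. Activity = signal loss vs DMSO baseline.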

[2] = target: guinea pig Leukotriene D4 Receptor (LTD4), CYSLTR1 (gene 100135514) (UniProt Q2NNR5); experiment: NVS_GPCR_gLTD4: NovaScreen (NVS) G Protein-Coupled Receptor Assay for guinea pig Leukotriene D4 Receptor (LTD4) (AID 2283248)
guinea pig Leukotriene D4 Receptor (LTD4), CYSLTR1 (gene 100135514), sequence (Q2NNR5 whole entry, looked up): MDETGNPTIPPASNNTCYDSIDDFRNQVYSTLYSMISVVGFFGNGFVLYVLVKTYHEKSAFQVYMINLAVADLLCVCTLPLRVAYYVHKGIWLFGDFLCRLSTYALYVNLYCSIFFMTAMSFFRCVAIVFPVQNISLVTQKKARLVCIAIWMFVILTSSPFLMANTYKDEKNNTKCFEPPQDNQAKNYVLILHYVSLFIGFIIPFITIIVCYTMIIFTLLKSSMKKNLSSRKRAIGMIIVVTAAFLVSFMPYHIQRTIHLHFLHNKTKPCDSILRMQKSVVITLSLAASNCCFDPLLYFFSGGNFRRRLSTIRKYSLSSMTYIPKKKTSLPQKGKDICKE
In short: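 Radioligand displacement on guinea pig lung membranes, 1 h incubation, filtration and scintillation counting; DMSO as negative control. Duplicate 25 uM primary screen, then singleton concentration-response up to 50 uM.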

[3] = target: guinea pig Opioid, Kappa 1 Receptor (OpiateK), OPRK1 (gene 100135587) (UniProt P41144); experiment: NVS_GPCR_gOpiateK: NovaScreen (NVS) G Protein-Coupled Receptor Assay for guinea pig Opioid, Kappa 1 Receptor (OpiateK) (AID 2283252);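 note: radioligand displacement from kappa opioid receptor in guinea pig cerebellar membranes; active means reduced radioligand binding relative to DMSO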
guinea pig Opioid, Kappa 1 Receptor (OpiateK), OPRK1 (gene 100135587), sequence (P41144 whole entry, looked up): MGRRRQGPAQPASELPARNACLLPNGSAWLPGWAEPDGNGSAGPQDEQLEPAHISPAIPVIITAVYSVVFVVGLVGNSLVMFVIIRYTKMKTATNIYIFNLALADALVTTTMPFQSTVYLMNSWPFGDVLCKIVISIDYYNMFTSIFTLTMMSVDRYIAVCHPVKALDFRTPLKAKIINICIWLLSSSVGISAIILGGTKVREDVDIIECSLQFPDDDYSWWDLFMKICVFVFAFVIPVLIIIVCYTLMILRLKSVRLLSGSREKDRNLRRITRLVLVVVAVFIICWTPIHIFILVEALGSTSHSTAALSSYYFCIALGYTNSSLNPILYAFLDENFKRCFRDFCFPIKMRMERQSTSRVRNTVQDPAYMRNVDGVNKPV
In short: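 Signal is scintillation counts of filter-trapped radioligand bound to guinea pig cerebellar membrane receptor, measured 2 hours post-dosing. Activity is loss of binding versus DMSO, first at 25 uM in duplicate, then as concentration series for actives.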

[4] = target: human Adenosine A1 Receptor (AdoRA1), ADORA1 (gene 134) (UniProt P30542); experiment: NVS_GPCR_hAdoRA1: NovaScreen (NVS) G Protein-Coupled Receptor Assay for human Adenosine A1 Receptor (AdoRA1) (AID 2283254)
In short: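 Membranes from human cortical tissue were incubated with radioligand and test chemical for 1 hour, then filtered and counted. Activity was taken as signal loss relative to DMSO, screened at 25 uM in duplicate before concentration-response follow-up.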

[5] = target: human Adenosine A2a Receptor (AdoRA2a), ADORA2A (gene 135) (UniProt P29274); experiment: NVS_GPCR_hAdoRA2a: NovaScreen (NVS) G Protein-Coupled Receptor Assay for human Adenosine A2a Receptor (AdoRA2a) (AID 2283256)
human Adenosine A2a Receptor (AdoRA2a), ADORA2A (gene 135), sequence (P29274 whole entry, looked up): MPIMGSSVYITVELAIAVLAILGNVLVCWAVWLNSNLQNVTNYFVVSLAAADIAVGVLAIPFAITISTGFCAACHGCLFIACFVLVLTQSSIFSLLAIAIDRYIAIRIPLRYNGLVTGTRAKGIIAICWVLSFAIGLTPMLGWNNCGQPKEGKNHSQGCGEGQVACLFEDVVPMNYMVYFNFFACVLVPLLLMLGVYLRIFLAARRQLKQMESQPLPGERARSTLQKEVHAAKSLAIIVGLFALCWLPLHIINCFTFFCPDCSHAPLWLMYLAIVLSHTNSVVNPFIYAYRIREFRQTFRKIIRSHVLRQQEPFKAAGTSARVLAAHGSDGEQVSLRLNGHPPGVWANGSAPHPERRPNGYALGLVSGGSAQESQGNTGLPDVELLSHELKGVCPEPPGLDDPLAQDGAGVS
In short: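 Cell-free radioligand binding on membranes from HEK293 expressing the receptor; competitive displacement read 1.5 h after dosing by filter-based scintillation counting. Primary screen in duplicate at 25 uM; actives followed in concentration series, with DMSO as baseline.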

[6] = target: human SRC Proto-Oncogene, Non-receptor Tyrosine Kinase (SRC), SRC (gene 6714) (UniProt P12931); experiment: NVS_ENZ_hSRC: NovaScreen (NVS) Enzymatic Assay for human SRC Proto-Oncogene, Non-receptor Tyrosine Kinase (SRC) (AID 2283223)
In short: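 Cell-free kinase activity assay with fluorescent substrate, product separated by electrophoretic mobility shift, read 1 h after dosing. Duplicate single point at 25 uM, then concentration-response up to 50 uM; loss of signal versus DMSO.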

[7] = target: human Sirtuin 3 (SIRT3), SIRT3 (gene 23410) (UniProt Q9NTG7); experiment: NVS_ENZ_hSIRT3: NovaScreen (NVS) Enzymatic Assay for human Sirtuin 3 (SIRT3) (AID 2283222)
human Sirtuin 3 (SIRT3), SIRT3 (gene 23410), sequence (Q9NTG7 whole entry, looked up): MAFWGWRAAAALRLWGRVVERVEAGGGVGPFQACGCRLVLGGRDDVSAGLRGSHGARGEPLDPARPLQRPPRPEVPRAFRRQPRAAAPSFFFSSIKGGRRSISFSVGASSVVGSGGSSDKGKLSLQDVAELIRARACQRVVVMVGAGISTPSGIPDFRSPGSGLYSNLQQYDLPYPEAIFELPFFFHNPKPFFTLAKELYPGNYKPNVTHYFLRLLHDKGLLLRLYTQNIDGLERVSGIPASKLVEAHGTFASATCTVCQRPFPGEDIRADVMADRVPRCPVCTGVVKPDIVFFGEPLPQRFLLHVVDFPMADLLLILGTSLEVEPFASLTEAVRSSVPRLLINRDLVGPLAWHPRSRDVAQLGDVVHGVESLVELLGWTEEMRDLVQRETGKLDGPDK
In short: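 Cell-free enzyme assay with recombinant protein and fluorescent substrate, product separated by electrophoretic mobility shift; read 1 hour after dosing. Screened in duplicate at 25 uM, then singleton concentration-response up to 50 uM; loss of signal versus DMSO.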

[8] = target: rabbit Imidazoline 2 Central (I2C), CKB (gene 100009085) (UniProt P00567); experiment: NVS_ENZ_rabI2C: NovaScreen (NVS) Enzymatic Assay for rabbit Imidazoline 2 Central (I2C) (AID 2283228)
rabbit Imidazoline 2 Central (I2C), CKB (gene 100009085), sequence (P00567 whole entry, looked up): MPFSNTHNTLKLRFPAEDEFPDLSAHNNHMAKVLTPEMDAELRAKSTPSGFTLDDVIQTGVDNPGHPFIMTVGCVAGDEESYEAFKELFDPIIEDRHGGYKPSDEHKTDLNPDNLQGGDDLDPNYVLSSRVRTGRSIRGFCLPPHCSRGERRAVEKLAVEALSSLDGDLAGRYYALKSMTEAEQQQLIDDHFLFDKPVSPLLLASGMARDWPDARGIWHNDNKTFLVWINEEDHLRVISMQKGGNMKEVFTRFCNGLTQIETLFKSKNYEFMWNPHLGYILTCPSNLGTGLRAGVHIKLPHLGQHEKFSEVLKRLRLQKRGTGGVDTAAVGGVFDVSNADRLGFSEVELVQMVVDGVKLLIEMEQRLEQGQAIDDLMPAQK
In short: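 Rabbit brain membranes, cell-free; readout by filter-based scintillation counting 1.5 hours after dosing, loss of signal vs DMSO. Initial duplicate test at 25 uM, then concentration-response with 50 uM top concentration.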

[9] = target: bovine Dopamine Receptor (DR), Non-selective Binding, DRD1 (gene 281125) (UniProt Q95136); experiment: NVS_GPCR_bDR_NonSelective: NovaScreen (NVS) G Protein-Coupled Receptor Assay for bovine Dopamine Receptor (DR), Non-selective Binding (AID 2283241)
bovine Dopamine Receptor (DR), Non-selective Binding, DRD1 (gene 281125), sequence (Q95136 whole entry, looked up): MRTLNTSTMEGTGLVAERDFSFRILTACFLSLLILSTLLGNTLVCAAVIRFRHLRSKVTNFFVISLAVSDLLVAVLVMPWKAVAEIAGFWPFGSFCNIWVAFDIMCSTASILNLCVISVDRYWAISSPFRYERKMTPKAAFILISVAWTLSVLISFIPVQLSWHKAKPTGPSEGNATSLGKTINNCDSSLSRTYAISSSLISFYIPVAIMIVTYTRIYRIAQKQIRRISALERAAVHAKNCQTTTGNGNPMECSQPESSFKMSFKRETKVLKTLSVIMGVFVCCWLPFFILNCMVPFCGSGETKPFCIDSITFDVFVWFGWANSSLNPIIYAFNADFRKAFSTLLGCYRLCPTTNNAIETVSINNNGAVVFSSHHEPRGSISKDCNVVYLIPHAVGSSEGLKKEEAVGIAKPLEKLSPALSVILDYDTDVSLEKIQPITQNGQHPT
In short: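 Bovine striatal membranes; radioligand displacement read by filtration and scintillation counting 1 h after dosing, loss of signal vs DMSO. Screened in duplicate at 25 uM, then concentration-response for hits.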

[10] = NVS_GPCR_bNPY_NonSelective: NovaScreen (NVS) G Protein-Coupled Receptor Assay for bovine Neuropeptide Y (NPY) Receptor, Non-selective Binding (AID 2283245)
In short: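 Bovine hippocampal membranes incubated 1 hour with radioligand and test chemical. Bound ligand measured by filter-based scintillation counting. Single-concentration screen at 25 uM in duplicate, then concentration-response up to 50 uM.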

[11] = test system: guinea pig Muscarinic, Peripheral (Mperiperal) Receptor, Non-selective Binding, gene 100379235; experiment: NVS_GPCR_gMPeripheral_NonSelective: NovaScreen (NVS) G Protein-Coupled Receptor Assay for guinea pig Muscarinic, Peripheral (Mperiperal) Receptor, Non-selective Binding (AID 2283250)
In short: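 Guinea pig bladder membranes, radioligand binding read 1 h after dosing by filter scintillation counting; loss of signal vs DMSO. Primary duplicate screen at 25 uM, then concentration-response up to 50 uM.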

[12] = target: human Serotonin, 5-Hydroxytryptamine Receptor 5A (5HT5A), HTR5A (gene 3361) (UniProt P47898); experiment: NVS_GPCR_h5HT5A: NovaScreen (NVS) G Protein-Coupled Receptor Assay for human Serotonin, 5-Hydroxytryptamine Receptor 5A (5HT5A) (AID 2283251)
human Serotonin, 5-Hydroxytryptamine Receptor 5A (5HT5A), HTR5A (gene 3361), sequence (P47898 whole entry, looked up): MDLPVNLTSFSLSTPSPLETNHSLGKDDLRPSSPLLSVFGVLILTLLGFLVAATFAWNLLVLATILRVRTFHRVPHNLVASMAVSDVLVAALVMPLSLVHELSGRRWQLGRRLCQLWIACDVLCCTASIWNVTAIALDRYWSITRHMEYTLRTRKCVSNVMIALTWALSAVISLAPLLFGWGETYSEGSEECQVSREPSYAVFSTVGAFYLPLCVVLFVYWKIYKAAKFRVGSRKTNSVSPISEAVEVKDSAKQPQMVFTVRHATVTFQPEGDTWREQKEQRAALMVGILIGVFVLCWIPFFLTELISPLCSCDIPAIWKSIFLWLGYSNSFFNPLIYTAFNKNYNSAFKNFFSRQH
In short: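 Cell-free radioligand displacement binding on HEK293-derived membrane protein, 1 h incubation, filter-based scintillation counting. Primary screen in duplicate at 25 uM, actives followed in concentration series; loss of signal fitted versus DMSO.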

[13] = target: human Serotonin, 5-Hydroxytryptamine Receptor 6 (5HT6), HTR6 (gene 3362) (UniProt P50406); experiment: NVS_GPCR_h5HT6: NovaScreen (NVS) G Protein-Coupled Receptor Assay for human Serotonin, 5-Hydroxytryptamine Receptor 6 (5HT6) (AID 2283253)
human Serotonin, 5-Hydroxytryptamine Receptor 6 (5HT6), HTR6 (gene 3362), sequence (P50406 whole entry, looked up): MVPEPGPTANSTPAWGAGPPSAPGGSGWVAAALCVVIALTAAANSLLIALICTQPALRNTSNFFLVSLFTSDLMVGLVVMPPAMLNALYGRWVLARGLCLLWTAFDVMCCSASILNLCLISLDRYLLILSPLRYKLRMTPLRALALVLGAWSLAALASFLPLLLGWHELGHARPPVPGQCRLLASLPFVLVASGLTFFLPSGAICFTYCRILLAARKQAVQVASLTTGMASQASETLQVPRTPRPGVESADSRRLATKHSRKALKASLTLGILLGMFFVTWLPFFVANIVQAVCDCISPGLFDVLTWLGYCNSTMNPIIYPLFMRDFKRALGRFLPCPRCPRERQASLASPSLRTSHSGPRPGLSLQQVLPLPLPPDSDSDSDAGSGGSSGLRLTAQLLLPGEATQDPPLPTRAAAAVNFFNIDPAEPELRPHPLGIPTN
In short: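 Radioligand binding to 5HT6 in HEK293-derived membranes, cell-free, 1 h after dosing; bound ligand measured by filter-based scintillation counting. Primary screen in duplicate at 25 uM; actives retested in concentration series.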

[14] = target: human Serotonin, 5-Hydroxytryptamine Receptor 7 (5HT7), HTR7 (gene 3363) (UniProt P34969); experiment: NVS_GPCR_h5HT7: NovaScreen (NVS) G Protein-Coupled Receptor Assay for human Serotonin, 5-Hydroxytryptamine Receptor 7 (5HT7) (AID 2283255);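 note: hits reduce specific radioligand binding relative to DMSO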
human Serotonin, 5-Hydroxytryptamine Receptor 7 (5HT7), HTR7 (gene 3363), sequence (P34969 whole entry, looked up): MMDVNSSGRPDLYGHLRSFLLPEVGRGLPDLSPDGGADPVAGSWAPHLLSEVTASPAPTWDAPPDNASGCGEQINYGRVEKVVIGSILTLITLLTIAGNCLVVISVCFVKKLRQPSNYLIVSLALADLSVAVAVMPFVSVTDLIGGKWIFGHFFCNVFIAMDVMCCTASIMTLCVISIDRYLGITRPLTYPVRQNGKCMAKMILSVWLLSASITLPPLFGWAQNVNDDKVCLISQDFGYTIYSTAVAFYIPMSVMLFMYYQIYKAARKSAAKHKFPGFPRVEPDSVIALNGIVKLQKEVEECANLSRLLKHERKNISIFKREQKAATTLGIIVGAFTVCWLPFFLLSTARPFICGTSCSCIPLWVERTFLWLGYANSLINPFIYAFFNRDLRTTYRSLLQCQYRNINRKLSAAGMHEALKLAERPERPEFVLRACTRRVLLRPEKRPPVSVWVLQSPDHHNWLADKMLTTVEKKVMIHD
In short: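 Radioligand displacement on membranes from CHO cells expressing human 5HT7, 1 h incubation, filter-based scintillation counting. Primary screen used a single 25 uM concentration in duplicate; actives were followed up in concentration series.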

[15] = target: human Adrenergic, Alpha 2c Receptor (Adra2C), ADRA2C (gene 152) (UniProt P18825); experiment: NVS_GPCR_hAdra2C: NovaScreen (NVS) G Protein-Coupled Receptor Assay for human Adrenergic, Alpha 2c Receptor (Adra2C) (AID 2283259)
human Adrenergic, Alpha 2c Receptor (Adra2C), ADRA2C (gene 152), sequence (P18825 whole entry, looked up): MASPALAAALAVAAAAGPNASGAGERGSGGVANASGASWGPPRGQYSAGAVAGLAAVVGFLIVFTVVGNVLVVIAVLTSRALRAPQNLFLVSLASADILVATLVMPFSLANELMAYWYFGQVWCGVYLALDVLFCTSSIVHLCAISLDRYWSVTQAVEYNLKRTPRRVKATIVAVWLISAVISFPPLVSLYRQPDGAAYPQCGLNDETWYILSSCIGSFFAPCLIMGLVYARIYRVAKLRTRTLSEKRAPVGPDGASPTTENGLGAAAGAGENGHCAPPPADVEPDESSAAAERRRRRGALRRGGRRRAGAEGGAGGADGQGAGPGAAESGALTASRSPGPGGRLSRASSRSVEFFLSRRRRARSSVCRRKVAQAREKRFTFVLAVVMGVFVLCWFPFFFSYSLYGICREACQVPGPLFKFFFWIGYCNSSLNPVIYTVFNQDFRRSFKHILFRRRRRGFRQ
In short: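 Radioligand binding on Sf9-expressed receptor membranes, 1 h after chemical dosing, filter-based scintillation read-out. Loss of binding fitted positively versus DMSO; primary duplicate screen at 25 uM, actives retested in concentration series.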

[16] = target: human Tropomyosin Receptor Kinase A (TRKA), NTRK1 (gene 4914) (UniProt P04629); experiment: NVS_ENZ_hTrkA: NovaScreen (NVS) Enzymatic Assay for human Tropomyosin Receptor Kinase A (TRKA) (AID 2283224)
In short: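 Recombinant human TrkA activity read after 1 h by fluorescence with electrophoretic mobility shift separating substrate and product. Primary screen in duplicate at 25 uM; actives were rerun in concentration-response up to 50 uM. Loss of signal versus DMSO.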

[17] = target: human Vascular Endothelial Growth Factor Receptor 2 (VEGFR2), KDR (gene 3791) (UniProt P35968); experiment: NVS_ENZ_hVEGFR2: NovaScreen (NVS) Enzymatic Assay for human Vascular Endothelial Growth Factor Receptor 2 (VEGFR2) (AID 2283230)
In short: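 Cell-free recombinant VEGFR2 kinase, fluorescent substrate with electrophoretic mobility-shift separation; read 1 h after dosing. Screened at 25 uM in duplicate, hits to concentration-response up to 50 uM; loss-of-signal versus DMSO.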

[18] = target: human Adrenergic, Alpha 2A Receptor (Adra2A), ADRA2A (gene 150) (UniProt P08913); experiment: NVS_GPCR_hAdra2A: NovaScreen (NVS) G Protein-Coupled Receptor Assay for human Adrenergic, Alpha 2A Receptor (Adra2A) (AID 2283257)
In short: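 Radioligand filter-binding was run on HT29-derived membranes, cell-free, read by scintillation counting 1 h after dosing. Primary screening was in duplicate at 25 uM, with concentration series in follow-up. Loss of signal versus DMSO indicates displacement.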

[19] = target: human Adrenergic, Beta 1 Receptor (Adrb1), ADRB1 (gene 153) (UniProt P08588); experiment: NVS_GPCR_hAdrb1: NovaScreen (NVS) G Protein-Coupled Receptor Assay for human Adrenergic, Beta 1 Receptor (Adrb1) (AID 2283258)
In short: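 Cell-free radioligand displacement on receptor from human neuroepithelioma cells; 2 h after dosing, filter-based scintillation counting. Primary screen in duplicate at 25 uM, actives retested in concentration series; loss of signal vs DMSO baseline.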

[20] = target: Beta-2 adrenergic receptor (Homo sapiens) (UniProt P07550); experiment: NVS_GPCR_hAdrb2: NovaScreen (NVS) G Protein-Coupled Receptor Assay for human Adrenergic, Beta 2 Receptor (Adrb2) (AID 2283261)
In short: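 Filter-based radioligand binding using receptor prepared from CHO cells, 1 h incubation, scintillation counting. Primary screen in duplicate at 25 uM, actives retested in concentration series; loss of binding relative to DMSO.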

## O=C1OC2(c3ccc(O)cc3Oc3cc(O)ccc32)c2ccccc21
[1]
  AC50: 18.2 µM (active)
[2]
  outcome: inactive
[3]
  outcome: inactive

## CCCCCCCCCCCCS
[1]
  AC50: 25 µM (active)

## C=CCOCC(O)CO (stereo not given)
[1]
  AC50: 25 µM (active)

## COc1ccc(C(C)=O)cc1
[4]
  outcome: inactive

## CCCCCC1C(=O)CCC1CC(=O)OC (stereo not given)
[3]
  outcome: inactive

## O=C1OCc2ccccc21
[5]
  outcome: inactive

## CC1=CC(C)C(C=O)C(C)C1 (stereo not given) (tested in a mixture with another compound)
[2]
  outcome: inactive

## COc1ccccc1NC(=O)CC(C)=O
[1]
  AC50: 14.6 µM (active)

## C#C[C@]1(O)CC[C@H]2[C@@H]3CCc4cc(O)ccc4[C@H]3CC[C@@]21C
[6]
  AC50: 38.4 µM (active)
[2]
  outcome: inactive
[5]
  AC50: 6.76 µM (active)

## Cc1cc(N)n(-c2ccccc2)n1
[1]
  outcome: inactive

## CC(=O)c1ccc(C)cc1
[1]
  outcome: inactive

## CC/C(=C(\c1ccccc1)c1ccc(OCCN(C)C)cc1)c1ccccc1
[7]
  outcome: inactive
[8]
  outcome: inactive
[9]
  outcome: inactive
[10]
  AC50: 22.9 µM (active)
[11]
  AC50: 19.1 µM (active)
[12]
  AC50: 6.95 µM (active)
[3]
  outcome: inactive
[13]
  AC50: 6.32 µM (active)
[14]
  AC50: 4.89 µM (active)
[15]
  AC50: 9.54 µM (active)

## Cc1cc(O)c(C)c(C)c1O
[3]
  outcome: inactive

## c1ccc(Sc2ccccc2)cc1
[1]
  outcome: inactive

## CC(C)(O)CCc1ccccc1
[1]
  outcome: inactive

## Cc1ccc(C(C)(C)O)cc1
[1]
  outcome: inactive

## CC(O)COCC(C)O (stereo not given)
[1]
  outcome: inactive

## CC(=O)CCC=C(C)CCC=C(C)C
[1]
  AC50: 43.3 µM (active)

## O=[N+]([O-])c1cc(N(CCO)CCO)ccc1NCCO
[2]
  outcome: inactive

## C[C@]12CC[C@@H]3c4ccc(O)cc4CC[C@H]3[C@@H]1CC[C@@H]2O
[7]
  outcome: inactive

## O=S1(=O)CC(Cl)(Cl)C(Cl)(Cl)C1
[3]
  outcome: inactive

## O=C(c1ccc(OCCN2CCCCC2)cc1)c1c(-c2ccc(O)cc2)sc2cc(O)ccc12
[7]
  AC50: 17.4 µM (active)
[16]
  AC50: 25 µM (active)
[8]
  AC50: 10.3 µM (active)
[17]
  AC50: 3.07 µM (active)
[9]
  AC50: 1.02 µM (active)
[11]
  AC50: 5.18 µM (active)
[12]
  AC50: 3.5 µM (active)
[3]
  AC50: 0.508 µM (active)
[13]
  AC50: 3.57 µM (active)
[4]
  outcome: inactive
[14]
  AC50: 2.27 µM (active)
[5]
  AC50: 6.13 µM (active)
[18]
  AC50: 9.52 µM (active)
[19]
  AC50: 10.5 µM (active)
[15]
  AC50: 2.78 µM (active)
[20]
  AC50: 11.8 µM (active)
